Vif inh: blocks HIV Vif function. HEK293T cells, Vif self-association by quenched fluorescence, imaging, 24 h. inhibition, % at 7.49 µM. 340,000 tested, 0.35% active; in the data active means inhibition above about 50%, passing the limit was not always enough; inconclusive means no clear call, values can overlap the other calls; inactive means below about 31%
ABCB6 inh 2: human ABCB6 transporter inhibition; K562-ABCB6 porphyrin accumulation, flow cytometry, 1 h; stronger effect = lower value; 360,000 tested, 0.19% active; fluorescence ratio to DMSO, % at 10 µM; AID 602162; Q9NP58;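 active means fluorescence ratio to DMSO below 75%, the collection mean minus 3 SD; inconclusive means too few cells collected in the well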;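 further: signal is porphyrin accumulated inside mitochondria; 100% equals median channel fluorescence of DMSO control wells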
Target sequence (Q9NP58 whole entry, looked up): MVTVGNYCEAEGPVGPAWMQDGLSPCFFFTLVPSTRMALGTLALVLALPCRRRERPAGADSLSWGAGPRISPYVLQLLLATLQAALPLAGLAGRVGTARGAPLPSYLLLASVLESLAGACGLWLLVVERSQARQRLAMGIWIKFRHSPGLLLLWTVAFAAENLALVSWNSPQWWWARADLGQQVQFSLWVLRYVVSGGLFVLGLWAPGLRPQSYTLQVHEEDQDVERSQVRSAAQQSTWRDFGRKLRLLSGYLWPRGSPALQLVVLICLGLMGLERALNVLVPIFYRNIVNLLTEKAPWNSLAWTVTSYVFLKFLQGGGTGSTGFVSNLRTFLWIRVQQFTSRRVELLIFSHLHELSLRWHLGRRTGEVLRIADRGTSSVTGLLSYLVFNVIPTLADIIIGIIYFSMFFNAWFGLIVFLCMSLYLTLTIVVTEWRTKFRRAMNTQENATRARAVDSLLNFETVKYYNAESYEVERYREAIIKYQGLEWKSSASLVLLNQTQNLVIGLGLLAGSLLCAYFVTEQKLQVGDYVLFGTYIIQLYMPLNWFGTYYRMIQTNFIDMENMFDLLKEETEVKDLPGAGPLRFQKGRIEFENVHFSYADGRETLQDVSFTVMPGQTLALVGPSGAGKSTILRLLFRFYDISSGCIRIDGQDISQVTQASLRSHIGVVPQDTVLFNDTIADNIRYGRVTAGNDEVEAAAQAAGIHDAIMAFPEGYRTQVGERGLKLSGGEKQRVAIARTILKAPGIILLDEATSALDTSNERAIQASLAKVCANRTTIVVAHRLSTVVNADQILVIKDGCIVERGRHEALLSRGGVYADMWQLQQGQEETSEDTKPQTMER
N-glyco inh: N-linked glycosylation inhibition; 360,000 tested, 0.23% active; reporter increase, % at 12.5 µM; D54 ERlucT glycosylation luciferase reporter, 24 h; percent of 100 nM tunicamycin response;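 active means mean luciferase reporter signal, scaled so untreated is 0 and the glycosylation-blocking control 100, at or above a set limit in every replicate; inconclusive means mean reaches the limit but not every replicate does; inactive means mean below the limit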;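 further: luciferase carries N-glycosylation sites so blocking glycosylation raises the light; 0% = median of neutral control wells and 100% = median of 100 nM tunicamycin wells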
RAD54 branch: inhibitors of human RAD54 branch migration. AID 602329. RAD54 Holliday junction branch migration, FAM/BHQ fluorescence. Q92698. 360,000 tested, 0.14% active. inhibition, % at 10.4 µM;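 active means mean normalized replicate activity at least 40 and at least half of replicates scoring 40 or more; inconclusive means only one of the two criteria met; inactive means mean below 40 and under half of replicates reaching 40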;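 further: 0% = median of neutral control wells and 100% = median of positive control wells; inhibitors cause a drop in the FAM fluorescence signal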
Myeloid diff MLP: myeloid differentiation induction; ER-HoxA9 myeloid progenitors, lysozyme-GFP differentiation, flow cytometry; calls only at 10 µM; 360,000 tested, 1% active;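 active means normalized GFP-positive differentiation at or above the plate's own cutoff, the solvent-only control mean plus 3 SD; inconclusive means no clear call, values can overlap the other calls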;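 further: cells exposed to compound for four days before flow analysis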
* = called active by the depositor; i = inactive; ? = inconclusive; nt = no result shown; + = active, no number. Sampled rows, rich in hits. Any-hit rate of the full collection: about 1.6%.

SMILES	Vif inh	ABCB6 inh 2	N-glyco inh	RAD54 branch	Myeloid diff MLP
CCCCCC(=O)N1C[C@H](O)[C@@H](n2cc(-c3ccc(F)cc3)nn2)C[C@@H]1c1ccc(C)cc1	14	100	2	1	i
CN1CCc2nc(SCC(=O)Nc3ccc(OC(F)(F)F)cc3)c(C#N)c(-c3cccs3)c2C1	3	193	2	nt	+
COc1ccc(NC(=O)Nc2ccc3c(c2)C(=O)N([C@@H](C)CO)C[C@@H](C)[C@@H](CN(C)C(=O)CCCN(C)C)OCCCC[C@H](C)O3)cc1	nt	nt	nt	12	nt
CCCCn1c(-c2ccncc2)nc2c1c(=O)[nH]c(=O)n2CC(C)C	57*	98	2	-3	i
O=C(N[C@@H]1CC[C@H](CCNS(=O)(=O)c2ccccc2Cl)O[C@H]1CO)c1ccc(F)cc1	nt	nt	nt	1	nt
Cn1c(=O)c2c(nc(CN3CCc4ccccc4C3)n2Cc2cccc(Cl)c2)n(C)c1=O	-2	93	2	-2	+
COc1ccc(NC(=O)CCNS(=O)(=O)c2ccc3c(c2)c(=O)n(C)c(=O)n3C)c(OC)c1	-10	102	1	nt	+
Cc1ccc2oc(=O)c(/C=C(\O)c3cccs3)nc2c1	89*	107	-1	nt	i
Cc1c2ccccc2nc2c(F)c(NC(C)C)c(F)c(F)c12	4	237	5	nt	+
N#CC1=C(N)N(c2ccc(F)cc2)C2=C(C1c1ccc(O)cc1)S(=O)(=O)CC2 (stereo unspecified)	-2	266	2	-2	+
COc1ccccc1C(=O)Nc1nc2cc3c(cc2s1)OCCO3	-1	92	2	0	+
CCCC(=O)NC(c1ccco1)c1cc([N+](=O)[O-])c2cccnc2c1O (stereo unspecified)	6	100	3	nt	+
CS(=O)(=O)Nc1ccc2c(c1)[C@@H]1C[C@@H](CC(=O)NC3CCCCC3)O[C@H](CO)[C@@H]1O2	nt	nt	nt	-2	nt
CC(=O)c1c(C)[nH]c(C(=O)Nc2ccccc2N2CCOCC2)c1C	-1	95	9	6	i
Cc1ccc(C(=O)C[n+]2cccc3cc(C)ccc32)cc1	15	433	-3	-23	+
CC1CN(S(=O)(=O)c2ccc(C(=O)NCCCn3ccnc3)cc2)CC(C)O1 (stereo unspecified)	52*	97	0	nt	i
Cc1noc(C)c1S(=O)(=O)Nc1ccc2c(c1)C(=O)N([C@H](C)CO)C[C@@H](C)[C@@H](CN(C)C(=O)c1ccccc1)OCCCC[C@H](C)O2	nt	nt	nt	2	nt
C[C@@H]1CCCCO[C@H](CN(C)C(=O)Cc2ccccc2)[C@@H](C)CN([C@@H](C)CO)C(=O)c2cc(NC(=O)Nc3ccc4c(c3)OCO4)ccc2O1	nt	nt	nt	-4	nt
O=C(Cc1cccs1)Nc1ccc(-c2nc3ccccc3[nH]2)cc1	36	95	33*	-2	i
Cc1[nH]c2ccccc2c1/C=C/C(=O)c1ccncc1	-12	133	-7	nt	+
CCN1C(=O)/C(=C\C=C\c2ccccc2[N+](=O)[O-])SC1=S	-8	110	22	nt	?
Cc1c(C)c2ccc(OCc3ccc(C(=O)O)o3)c(C)c2oc1=O	-2	84	-2	5	i
CCC(NC(=O)N(Cc1ccccc1)Cc1ccc2c(c1)OCO2)(C(F)(F)F)C(F)(F)F	2	100	-2	-7	i
O=C(C[C@@H]1C=C[C@H](NC(=O)Nc2cc(F)ccc2F)[C@H](CO)O1)Nc1ccccc1	nt	nt	nt	-1	nt
CCOc1ccc(Nc2nc(NCC3CCCO3)c3ccccc3n2)cc1 (stereo unspecified)	-5	99	-8	nt	i
SMILES	Vif inh	ABCB6 inh 2	N-glyco inh	RAD54 branch	Myeloid diff MLP
Cc1ccc(S(=O)(=O)N(C)C[C@H]2Oc3c(NC(=O)C4CCCCC4)cccc3C(=O)N([C@@H](C)CO)C[C@@H]2C)cc1	nt	nt	nt	6	nt
Brc1ccc(C2=CC(c3cccs3)n3ncnc3N2)cc1 (stereo unspecified)	i	96	-2	-239	+
O=C(CN1C(=O)NC2(CCCC2)C1=O)Nc1cccc(Cl)c1Cl	5	101	1	nt	i
CC1(C)CN(c2ccc(Br)cc2)C(=O)[C@H]1CC(=O)Nc1ccccc1	0	99	0	-1	i
O=C(Nc1nc2c(s1)CN(Cc1ccccc1)CC2)c1cccc(S(=O)(=O)N2CCc3ccccc32)c1	-7	105	2	-27	+
N#Cc1c(-c2ccccc2)c(C#N)c2nc3ccccc3n2c1N	-26	98	3	nt	+
O=C(CCC(=O)n1ncc2ccccc21)N1CCCCC1	nt	104	1	-1	+
O=C1N/C(=C\c2ccccc2)c2ccccc21	2	86	19	2	+
Cc1ccc(S(=O)(=O)N2CCCCC2)cc1NC(=O)CSc1ncccn1	54*	102	0	-3	i
N#Cc1c(C(F)(F)F)cc(-c2ccco2)nc1SCc1ccccn1	-4	151	1	-8	+
CO[C@H]1CN(C)C(=O)c2cc(NS(=O)(=O)c3ccccc3F)ccc2OC[C@H](C)NC[C@H]1C	nt	nt	nt	-3	nt
C[C@H](CO)N1C[C@H](C)[C@@H](CN(C)Cc2ccc(F)cc2)Oc2ncc(C3=CCCC3)cc2C1=O	nt	nt	nt	-10	nt
COc1ccccc1N1CCN(c2cc(=O)n(Cc3ccc(F)cc3)c(=O)[nH]2)CC1	nt	93	2	11	+
O=C(C[C@H]1CC[C@H]2[C@@H](COC[C@H](O)CN2Cc2cc(F)ccc2F)O1)N1CCc2ccccc2C1	nt	nt	nt	10	nt
CC(=O)N(C)C[C@H]1Oc2ncc(/C=C/c3ccccc3)cc2C(=O)N([C@H](C)CO)C[C@@H]1C	nt	nt	nt	4	nt
C[C@@H]1CN([C@@H](C)CO)C(=O)c2cccc(NC(=O)NC3CCCCC3)c2O[C@@H]1CN(C)S(C)(=O)=O	nt	nt	nt	6	nt
CCC1(CC)NC(=O)N(CC(=O)Nc2ccc(C)cc2C)C1=O	17	97	1	-4	i
CO[C@@H]1CN(C)C(=O)c2ccc(NS(=O)(=O)c3ccccc3)cc2OC[C@H](C)N(Cc2cccnc2)C[C@@H]1C	nt	nt	nt	-8	nt
C[C@@H]1CN([C@@H](C)CO)C(=O)c2cc(NC(=O)NC3CCCCC3)ccc2O[C@@H](C)CCCCO[C@@H]1CN(C)S(=O)(=O)c1cccs1	nt	nt	nt	3	nt
Cc1cccc(NC(=O)CNC(=O)Cn2ncc(Cl)c(Cl)c2=O)c1C	57*	96	8	-4	i
COc1cccc(CNC(=O)COC(=O)c2ccc(-c3ccc(O)cc3)cc2)c1	13	98	28*	1	i
CN1/C(=C\C(=O)CN2C(=O)NC3(CCCCCC3)C2=O)C(C)(C)c2ccccc21	-21	502	-2	-10	+
CC(=O)c1ccc(OC(=O)C(CCS(C)(=O)=O)N2C(=O)c3ccccc3C2=O)cc1 (stereo unspecified)	81*	88	2	0	i
O=c1c2ccccc2oc2ccc(NCCCn3ccnc3)cc12	-4	97	-16	-11	i
Cc1ccc(S(=O)(=O)N[C@@H]2CC[C@@H](CCNS(=O)(=O)Cc3ccccc3)O[C@@H]2CO)cc1	nt	nt	nt	-12	nt
CS(=O)(=O)N1CCN(CCN2C(=O)c3cccc4cccc(c34)C2=O)CC1	-4	114	4	nt	i

Assay outcomes from PubChem BioAssay.
